The nature of experiment [1]: qHTS assay to identify small molecule antagonists of the estrogen related receptor (ERR) signaling pathway from Tox21 library - cell viability counter screen (AID 1224834). Further: nearly all actives have a fitted effect of over 30% in size. Further: potency means the concentration at half of the fitted maximal effect. The gist of the method: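 Compounds in DMSO were pinned onto ERR cells that had been incubated for 6 h, and the plates were held at 37 C for 17.5 h. CellTiter-Fluor reagent was then added and fluorescence was measured after 30 min.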
(In general: Quantitative high-throughput screening tests each substance at several concentrations.)

The target of experiment [2] is Luciferin 4-monooxygenase (Photinus pyralis) (UniProt P08659). Kind of experiment: qHTS assay to identify small molecule inhibitors of firefly luciferase (AID 1224835). Further: nearly all actives have a fitted effect of over 25% in size. Further: potency means the concentration at half of the fitted maximal effect. A digest of the protocol:
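Inhibition of purified Photinus luciferase is measured by luminescence. Substrate levels (D-luciferin, ATP) sit at their KM values. Each compound is tested in a concentration series.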

Experiment [3] has as its target Nuclear receptor subfamily 1 group I member 3 (Homo sapiens) (UniProt Q14994). Description: qHTS assay to identify small molecule antagonists of the constitutive androstane receptor (CAR) signaling pathway (AID 1224838).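 Further: HepG2 cells stably expressing hCAR with CYP2B6 luciferase reporter stimulated by CITCO; nearly all actives have a fitted effect of over 40% in size.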 The gist of the method:
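Luminescence from a CYP2B6-2.2kb promoter reporter in hCAR-expressing HepG2 cells reflects CAR signaling. Cells received compounds at 15 concentrations and 50 nM CITCO (final), then incubated 24 h at 37 C/5% CO2.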

For experiment [4] the target is unchanged. Kind of experiment: qHTS assay to identify small molecule agonists of the constitutive androstane receptor (CAR) signaling pathway (AID 1224839). Further: nearly all actives have a fitted effect of over 15% in size. Further: potency means the concentration at half of the fitted maximal effect. A digest of the protocol: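 A 15-concentration quantitative screen uses HepG2 cells co-transfected stably with human CAR and CYP2B6-2.2kb reporter. Treatment lasts 24 h with 0.75 uM PK11195 final present; ONE-Glo luminescence is the signal.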

Experiment [5] in a line: qHTS assay to identify small molecule agonists of the estrogen related receptor signaling pathway with the pleiotropic PPARgamma coactivator (PGC) from Tox21 10K library (AID 1224842). Further: nearly all actives have a fitted effect of over 15% in size. The gist of the method:
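Luminescence from One-Glo (30 min, room temperature) measured after PGC/ERR cells had 18 h at 37 C with pinned compound (23 nL in DMSO). Cells had been seeded at 2,000 per well and pre-incubated 6 h.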

Experiment [6] concerns the target Thyrotropin receptor (Homo sapiens) (UniProt P16473). Kind of experiment: qHTS assay to identify small molecule agonists of the thyroid stimulating hormone receptor (TSHR) signaling pathway (AID 1224843; calls by dose curve; further: nearly all actives have a fitted effect of over 45% in size; further: potency means the concentration at half of the fitted maximal effect). A digest of the protocol: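 A cell-based cAMP HTRF format was run in TSHR-transfected HEK293 cells, 800 per well. Treatment: 30 min, room temperature. Detection: 1 h with labelled cAMP and anti-cAMP cryptate. Concentration-response over 15 points, three replicates.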

A short description of experiment [7]: qHTS assay to identify small molecule agonists of the hypoxia (HIF-1) signaling pathway - cell viability counter screen (AID 1224844; calls by dose curve; further: nearly all actives have a fitted effect of over 50% in size; further: potency means the concentration at half of the fitted maximal effect). A digest of the protocol: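 Viability counter screen: HRE-bla ME-180 cells plated 5 hrs before compound addition, treated 17 hrs at 37C and 5% CO2, then CellTiter-Glo added after the FRET reporter read; luminescence after 30 min.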

Experiment [8] is described as follows: qHTS assay to identify small molecule agonists of H2AX (AID 1224845; active means well fitted activation curve with a large enough effect in the signal ratio in the repeat runs, not every such curve was filed as active; the % refers to the signal ratio). A digest of the protocol:
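Phospho-H2AX Ser139 measured by HTRF (ex 320 nm; em 665 and 620 nm) after 24 hr antibody incubation. Compounds, 15 concentrations, 0.76% DMSO, were applied to CHO-K1 cells for 3hr at 37C before lysis.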

Experiment [9] can be described thus: qHTS assay to identify small molecule agonists of H2AX - cell viability counter screen (AID 1224847; calls by dose curve; further: nearly all actives have a fitted effect of over 30% in size; further: potency means the concentration at half of the fitted maximal effect). The gist of the method:
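We seed wild-type CHO-K1 cells overnight, treat them for 3 hr at 37C with compounds in 15-concentration series, and quantify remaining viability by CellTiter-Glo luminescence.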

A short description of experiment [10]: qHTS assay to identify small molecule antagonists of the estrogen related receptor (ERR) signaling pathway from Tox21 library (AID 1224848). Further: nearly all actives have a fitted effect of over 50% in size. Further: potency means the concentration at half of the fitted maximal effect. The gist of the method: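 ERR cell line, 2,000 cells/well. 6 h settle, then compound (DMSO) added; 18 h at 37 C; ONE-Glo luminescence after 30 min RT.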
Experiment [11] in a line: qHTS assay to identify small molecule agonists of the estrogen related receptor (ERR) signaling pathway from Tox21 library (AID 1224849; calls by dose curve; further: nearly all actives have a fitted effect of over 15% in size). The following applies: ERR reporter cell line, ONE-Glo luciferase, 18 h; at 92.4 µM (top of the series) unless noted. The gist of the method:
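Quantitative HTS in agonist format: NTP ERR cell line, compounds transferred in DMSO after 6 h plating, 18 h incubation at 37 C, ONE-Glo luminescence endpoint.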

Experiment [12] is described as follows: qHTS RealTime-Glo MT Cell Viability Assay in HEK293 cells - 32 hour (AID 1224868). Further: nearly all actives have a fitted effect of over 50% in size. Further: potency means the concentration at half of the fitted maximal effect. The gist of the method: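 Homogeneous bioluminescent viability format in HEK293 cells (600 cells/well). Following 5 h at 37 C/5% CO2, 23 nL compound was pintooled; the signal was measured repeatedly during 40 h incubation.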
Experiment [13] in a line: A CellTox Green Cytotoxicity Assay to monitor cytotoxicity in HEK293 cells - 0 hour (AID 1224869). Further: nearly all actives have a fitted effect of over 50% in size. A digest of the protocol:
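Dead-cell fluorescence measured kinetically: asymmetric cyanine dye, HEK293, 600 cells/well, 5 h settle, 23 nL cpd/DMSO, 37 C, reads 0–40 h every 8 h.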

Experiment [14] can be described thus: qHTS assay to identify small molecule agonists of the constitutive androstane receptor (CAR) signaling pathway - cell viability counter screen (AID 1224836). Further: nearly all actives have a fitted effect of over 45% in size. The gist of the method:
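Counter screen multiplexed with the CAR reporter readout: HepG2 cells co-transfected with hCAR and the CYP2B6-2.2kb construct receive a 15-concentration compound series and 0.75 uM PK11195 (final), then CellTiter-Fluor fluorescence is read after 23 h.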

Experiment [15] in a line: qHTS assay to identify small molecule antagonists of the estrogen related receptor signaling pathway with the pleiotropic PPARgamma coactivator (PGC) from Tox21 10K library - cell viability counter screen (AID 1224840; active means well fitted cell-killing curve with a large enough effect in the repeat runs, not every such curve was filed as active; further: nearly all actives have a fitted effect of over 40% in size; further: potency means the concentration at half of the fitted maximal effect). A digest of the protocol:
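Cell viability is measured by CellTiter-Fluor fluorescence in PGC/ERR cells that receive compounds after a 6-hour attachment period and are then incubated 17.5 hours at 37 C.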

Experiment [16] in a line: qHTS assay to identify small molecule agonists of the hypoxia (HIF-1) signaling pathway (AID 1224846; active means well fitted activation curve with a large enough effect in the signal ratio in the repeat runs, not every such curve was filed as active; the % refers to the signal ratio). A digest of the protocol: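 Agonist mode reporter screen. ME-180 cells stably expressing bla under HRE control received test compounds in DMSO for 17 hrs (37C, 5% CO2), and beta-lactamase activity was then detected with the CCF4-AM FRET substrate.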
Experiment [17] is described as follows: qHTS RealTime-Glo MT Cell Viability Assay in HepG2 cells - 24 hour (AID 1224867). Further: nearly all actives have a fitted effect of over 50% in size. Further: potency means the concentration at half of the fitted maximal effect. A digest of the protocol:
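Cell number in HepG2 cultures estimated from NanoLuc luminescence generated by metabolic reduction of a prosubstrate by living cells. The homogeneous, nonlytic format allowed repeated reads at 0, 8, 16, 24, 32 and 40 h of compound exposure.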

A short description of experiment [18]: qHTS RealTime-Glo MT Cell Viability Assay in HepG2 cells - 40 hour (AID 1224870). Further: nearly all actives have a fitted effect of over 50% in size. Further: potency means the concentration at half of the fitted maximal effect. The gist of the method: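 Real-time viability: cells seeded at 600 per well together with NanoLuc and cell-permeant prosubstrate, compounds added after 5 h incubation. Luminescence tracked at 0, 8, 16, 24, 32 and 40 h of exposure.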
A short description of experiment [19]: qHTS assay to identify small molecule antagonists of the constitutive androstane receptor (CAR) signaling pathway - cell viability counter screen (AID 1224837). Further: nearly all actives have a fitted effect of over 45% in size. The gist of the method: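 Cells are seeded, rested 4 hr at 37 C/5% CO2, dosed with compound (15-point series) and 50 nM CITCO, incubated a further 23 hr, and then CellTiter-Fluor reagent is added before fluorescence is read. The line is HepG2 with stable hCAR and CYP2B6-2.2kb.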

Experiment [20] can be described thus: qHTS assay to identify small molecule antagonists of the estrogen related receptor signaling pathway with the pleiotropic PPARgamma coactivator (PGC) from Tox21 10K library (AID 1224841; call rule not given here). The gist of the method: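 Cells stably carrying the PGC/ERR reporter, seeded at 2,000 per well, received pin-transferred compounds 6 h post-plating. Exposure lasted 18 h at 37 C. Signal: One-Glo luminescence.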

Unmarked numbers belong to inactive results. Results filed as inconclusive are left out. Activity calls are given as the source filed them. Unless noted, the call rests on the fitted dose curve; in most records, active means well fitted curve in the direction sought with a large enough effect in the repeat runs; inconclusive means weak or mixed curves; inactive means no such curve, though single readings can be large; an effect the other way counts as inactive or inconclusive.
On the % scale 0 is the no-effect control and ±100 the full control effect.

Nuclear receptor subfamily 1 group I member 3 (Homo sapiens), sequence (Q14994 whole entry, looked up): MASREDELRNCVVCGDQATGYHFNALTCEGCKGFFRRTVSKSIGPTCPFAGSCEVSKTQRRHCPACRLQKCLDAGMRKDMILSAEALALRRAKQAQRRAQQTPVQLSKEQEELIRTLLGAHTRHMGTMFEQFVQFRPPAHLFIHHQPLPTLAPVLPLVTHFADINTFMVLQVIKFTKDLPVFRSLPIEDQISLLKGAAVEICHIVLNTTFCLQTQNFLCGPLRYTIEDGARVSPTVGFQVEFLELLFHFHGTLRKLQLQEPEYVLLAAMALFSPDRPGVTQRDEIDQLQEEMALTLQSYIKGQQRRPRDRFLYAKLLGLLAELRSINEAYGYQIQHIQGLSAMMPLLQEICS
Luciferin 4-monooxygenase (Photinus pyralis), sequence (P08659 whole entry, looked up): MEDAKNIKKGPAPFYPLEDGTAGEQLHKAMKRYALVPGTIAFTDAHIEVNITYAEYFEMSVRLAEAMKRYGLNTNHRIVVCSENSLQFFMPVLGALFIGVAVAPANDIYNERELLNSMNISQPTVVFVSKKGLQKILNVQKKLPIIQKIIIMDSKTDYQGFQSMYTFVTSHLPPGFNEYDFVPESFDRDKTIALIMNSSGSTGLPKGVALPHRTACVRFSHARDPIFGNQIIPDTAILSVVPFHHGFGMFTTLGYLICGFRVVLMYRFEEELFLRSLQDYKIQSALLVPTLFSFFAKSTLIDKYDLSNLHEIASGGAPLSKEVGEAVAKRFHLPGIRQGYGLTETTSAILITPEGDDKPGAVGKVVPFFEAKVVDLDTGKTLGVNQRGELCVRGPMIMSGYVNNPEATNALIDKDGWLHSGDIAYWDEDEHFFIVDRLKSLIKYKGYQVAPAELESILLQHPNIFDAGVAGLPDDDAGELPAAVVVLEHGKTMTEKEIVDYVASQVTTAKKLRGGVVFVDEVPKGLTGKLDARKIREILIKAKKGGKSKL
Thyrotropin receptor (Homo sapiens), sequence (P16473 whole entry, looked up): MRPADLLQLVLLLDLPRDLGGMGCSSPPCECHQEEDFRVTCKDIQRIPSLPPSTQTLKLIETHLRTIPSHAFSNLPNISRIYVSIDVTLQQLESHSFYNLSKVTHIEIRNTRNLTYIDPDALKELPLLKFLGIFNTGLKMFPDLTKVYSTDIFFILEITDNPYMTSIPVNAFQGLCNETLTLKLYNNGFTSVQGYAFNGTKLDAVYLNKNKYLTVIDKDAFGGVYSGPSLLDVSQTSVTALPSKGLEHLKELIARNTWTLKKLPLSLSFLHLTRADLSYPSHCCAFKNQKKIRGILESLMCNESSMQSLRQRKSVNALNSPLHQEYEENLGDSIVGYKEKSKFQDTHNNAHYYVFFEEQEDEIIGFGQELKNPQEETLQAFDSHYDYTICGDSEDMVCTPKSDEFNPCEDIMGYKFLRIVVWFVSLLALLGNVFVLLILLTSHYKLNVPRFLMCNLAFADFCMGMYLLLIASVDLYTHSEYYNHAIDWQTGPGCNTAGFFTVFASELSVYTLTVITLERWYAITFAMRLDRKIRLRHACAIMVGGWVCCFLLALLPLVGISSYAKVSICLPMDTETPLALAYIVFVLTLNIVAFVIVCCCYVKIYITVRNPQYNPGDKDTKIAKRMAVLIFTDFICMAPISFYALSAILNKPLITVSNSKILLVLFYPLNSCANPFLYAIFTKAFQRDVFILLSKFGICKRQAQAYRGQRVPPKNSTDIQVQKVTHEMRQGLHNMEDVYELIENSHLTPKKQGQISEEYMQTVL

`Cc1cc(C(C)(C)c2cc(C)c(O)c(C)c2)cc(C)c1O`: the Potency is 41.8 µM (active) in [1]; 4.69 µM (active) in [4]; 33.2 µM (active) in [6]; 109 µM (active) in experiment [9]; 26.4 µM (active) in experiment [10]; 18.9 µM (active) in experiment [12]. The Potency result in experiment [2], in experiment [3], in [5], in [7], in experiment [8] and in experiment [13] was “inactive” in each case. Further, the activity change, positive = activation in experiment [11] is -83.8%.

As to `O=C(Cl)c1ccc(Cl)cc1`, the Potency result in experiment [1], in experiment [2], in experiment [14], in experiment [15], in experiment [6] and in experiment [7] was “inactive” each time. The Potency entry in [9], in experiment [17] and in experiment [13] was “inactive” in each case. For the same compound, the compound was classed as inactive in [16].

In the case of `CN(C)CCc1c[nH]c2cccc(O)c12`, the Potency result in [1], in experiment [2], in experiment [14], in [15], in experiment [7] and in [9] was “inactive” in each case. The Potency entry in [17], in experiment [12], in experiment [13] and in [18] was “inactive” in each case.

For the compound `CCCCOP(=O)(CCCC)OCCCC`, the Potency result in experiment [1], in [2], in experiment [14], in [3], in experiment [15] and in [7] was “inactive” each time. Also, the Potency entry in experiment [8], in [10], in experiment [17], in [13] and in experiment [18] was “inactive” each time. For the same compound, the compound was classed as inactive in experiment [16].

As for `Clc1ccc(CO/N=C(\Cn2ccnc2)c2ccc(Cl)cc2Cl)c(Cl)c1`, the values for the Potency in experiment [1], in experiment [10] and in experiment [17] were 26.6 µM (active), 18.8 µM (active) and 23.9 µM (active), respectively. The Potency result in [2], in [19], in experiment [3] and in experiment [13] was “inactive” in each case.

As for `O=C(O)c1cc[c]([Hg][Cl])cc1`, the Potency was 13.7 µM (active) in experiment [1]; 5.03 µM (active) in experiment [2]; 13.7 µM (active) in experiment [15]; 15.4 µM (active) in experiment [6]; 54.9 µM (active) in experiment [7]; 24.5 µM (active) in [17]. In addition, in [18], the Potency is 24.5 µM (active). Also, the Potency result in [4] and in [13] was “inactive” each time.

For the compound `CNC(C)Cc1ccc2c(c1)OCO2` (configuration not stated), the Potency result in experiment [1], in experiment [2], in experiment [14], in experiment [3], in experiment [4] and in experiment [15] was “inactive” each time. Moreover, the Potency entry in experiment [6], in [9], in experiment [17], in [12], in [13] and in experiment [18] was “inactive” throughout.

Regarding `CC(C)CC(C)N` (configuration not stated), the Potency result in experiment [1], in [2], in experiment [14], in [15], in [20] and in experiment [5] was “inactive” throughout. Besides, the Potency entry in experiment [6], in experiment [7], in experiment [8], in experiment [9], in experiment [10] and in experiment [17] was “inactive” in each case. For the same compound, the Potency entry in experiment [12], in experiment [13] and in experiment [18] was “inactive” throughout. Also, the call in experiment [16] was inactive. In addition, the activity change, positive = activation in [11] was 0.671%.

For `COC(=O)N(C(=O)N1CO[C@@]2(C(=O)OC)Cc3cc(Cl)ccc3C2=N1)c1ccc(OC(F)(F)F)cc1`, the Potency result in [1], in experiment [2], in experiment [14], in experiment [15], in experiment [5] and in experiment [8] was “inactive” each time. The Potency entry in [9], in experiment [17], in [13] and in experiment [18] was “inactive” in each case. The result in [16] was inactive. The Potency in [10] was 8.35 µM (active).

These data come from PubChem BioAssay (Tox21).
